Experimental findings from the supplement of paper PMC4709259 are described below.

Counter-ions that a name gives are not always drawn. ± gives the standard deviation.

In this test the test system is Jurkat. The test is described as follows: cell count relative to DMSO control (fraction of control); higher = more cells (less growth inhibition). Particulars: 48 h.
As for `CN1C(=O)OC(C)(C)C1=O` [Trimethadione] (concentration: 25 µM), the cell count came out at 1.02 ± 0.025.

The compound `Cc1oncc1C(=O)Nc1ccc(C(F)(F)F)cc1` [Leflunomide] (concentration: 25 µM) came in with a cell count of 0.606 ± 0.038.

As for `O=P(O)(O)C(Sc1ccc(Cl)cc1)P(=O)(O)O` [Tiludronate Disodium] (concentration: 25 µM), the cell count worked out at 0.663 ± 0.15.

For the compound `OC(Cn1cncn1)(Cn1cncn1)c1ccc(F)cc1F` [Fluconazole] (concentration: 25 µM), the cell count is 0.325 ± 0.14.

`Nc1ncn([C@H]2C[C@H](O)[C@@H](CO)O2)c(=O)n1` [Decitabine] (concentration: 2.5 µM) gave a cell count of 0.363 ± 0.035.

Regarding `CCCNC(C)C(=O)Nc1c(C)csc1C(=O)OC` (stereo unspecified) [Articaine·HCl] (concentration: 25 µM), the cell count is 0.738 ± 0.059.
